Screens from PubChem BioAssay.
A selection: hits, their analogues and other compounds. The true share with any hit is near 2.5%.
LMP1 NFkB inh = EBV LMP1-driven NF-kappaB luciferase reporter inhibitors, primary screen, cell-based, luminescence, single point; LMP1-induced NF-kappaB luciferase reporter cells; inhibition, % at 12.5 µM; actives 0.69% (n = 350,000); AID 504558, 2011; in the data active means inhibition above about 41%;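 further: 0% = neutral control wells and 100% = reference inhibitor control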
EWS-Fli inh = EWS/Fli-driven NR0B1 reporter inhibitors, primary screen, A673 cells, NR0B1 luciferase, luminescence, MLPCN library; viability-normalised; inhibition, % at 12.6 µM; actives 0.67% (n = 350,000);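 active means mean inhibition of at least 50% after viability correction, with every replicate also passing that limit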;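 further: firefly luciferase signal divided by Alamar Blue viability fluorescence both relative to DMSO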
TWEAK Fn14 block = inhibitors of TWEAK-Fn14 signaling, primary screen, luciferase reporter cells, uHTS | TWEAK-stimulated Fn14 reporter cells, luciferase luminescence, 8 h | inhibition, % at 10 µM | actives 2% (n = 360,000) | AID 1159606, 2016; in the data active means inhibition above about 50%
LGR2 antag = inhibitors of bursicon-induced LGR2 CRE-luciferase signal, primary screen, cell-based, HEK293, CRE-luciferase reporter, bursicon stimulation; actives 0.35% (n = 380,000); bursicon-stimulated, 4 h; inhibition, % at 9.99 µM;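 active means drop in luminescence signal, shown as inhibition above about 50% in the replicate tests, limit read from the data, passing the limit was not always enough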;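 further: agonist challenge used bursicon conditioned medium at about half maximal strength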
TROY NFkB inh = inhibitors of TROY-driven NF-kB signaling, primary screen, Q293 LMP1-TROYcd cells, NF-kB luciferase, uHTS. Q293 LMP1-TROYcd NF-kB luciferase reporter, 4 h. inhibition, % at 10 µM. AID 1347056, 2019. actives 0.98% (n = 360,000);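 active means compounds whose plate-normalised and pattern-corrected inhibition of the luciferase reporter signal at the single screening dose is 50% or more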
Starred values were filed as active, the others as inactive.

C=CCn1c(SCC(=O)Nc2sccc2C(N)=O)nc2sc(CC)cc2c1=O was read as LMP1 NFkB inh 13, TWEAK Fn14 block 72* and TROY NFkB inh 48.
For O=C(/C=C/C(Cl)(Cl)Cl)Nc1ccc(Cl)cc1 the results were LMP1 NFkB inh -2, EWS-Fli inh 53*, TWEAK Fn14 block -2, LGR2 antag -38 and TROY NFkB inh 1.
Screening COc1cc(/C=N/NC(=O)COc2cccc(F)c2)ccc1OS(=O)(=O)c1ccc(C)cc1 returned LMP1 NFkB inh 4, EWS-Fli inh 5, TWEAK Fn14 block 51*, LGR2 antag 21 and TROY NFkB inh 28.
Screening COc1ccccc1NC(=O)N1CC(=O)N2[C@H](C1)[C@@H](c1ccc(C#CC(C)C)cc1)[C@@H]2CO returned EWS-Fli inh 10 and LGR2 antag 2.
Screening CC=Cc1ccc2n(c1=O)C[C@@H]1[C@@H](CO)[C@H](C(=O)NCC(F)(F)F)[C@H]2N1C(=O)C1CCC1 (mixture of isomers) returned EWS-Fli inh 1 and LGR2 antag -2.
`CCCCNc1nc(NCc2ccccc2)nc2ccccc12` gave EWS-Fli inh 19, TWEAK Fn14 block 34, LGR2 antag 33 and TROY NFkB inh 55*.
`Cc1[nH]nc(NCCO)c1[N+](=O)[O-]` gave LMP1 NFkB inh 6, EWS-Fli inh -3, TWEAK Fn14 block 10, LGR2 antag 13 and TROY NFkB inh -1.
COc1ccc(OC)c(-c2cc(C3CCN(c4cc(Cl)nc(N)n4)CC3)[nH]n2)c1 was read as LMP1 NFkB inh -10, TWEAK Fn14 block 67* and TROY NFkB inh 53*.
`COC(=O)C1=C(C)N(c2cc(C)cc(C)c2)/C(=C/c2ccc(O)cc2)C1=O` gave LMP1 NFkB inh 52*, EWS-Fli inh 6, TWEAK Fn14 block 58*, LGR2 antag 29 and TROY NFkB inh 13.
For COc1cccc(NC(=O)N(C)C[C@@H]2Oc3cc(/C=C/c4ccccc4)ccc3S(=O)(=O)N([C@@H](C)CO)C[C@H]2C)c1 the results were EWS-Fli inh 9 and LGR2 antag 39.
For C[C@@H](c1ccccc1)N1C[C@H]2CCCN2c2cc(Br)ccc2S1(=O)=O the results were LMP1 NFkB inh 2, EWS-Fli inh 63*, TWEAK Fn14 block 26, LGR2 antag -4 and TROY NFkB inh -3.
`CCNc1cc2c(cc1O)CCC1C2CCC2(C)C(O)CCC12` (configuration not stated) gave LMP1 NFkB inh 4, EWS-Fli inh 19, TWEAK Fn14 block 25, LGR2 antag 7 and TROY NFkB inh 4.
For CCCNC(=O)N1CC(=O)N2[C@H](CO)[C@@H](c3ccc(C#Cc4cccc(F)c4)cc3)[C@H]2C1 the results were EWS-Fli inh -9 and LGR2 antag -6.
`O=C(Nc1cccc(Cl)c1)Nc1cccc(C(=O)O)c1` gave LMP1 NFkB inh 43*, EWS-Fli inh 55*, TWEAK Fn14 block -3, LGR2 antag inconclusive and TROY NFkB inh -51.
Screening CCC(=O)NC(c1ccc(C)cc1)c1ccc2cccnc2c1O (configuration not stated) returned LMP1 NFkB inh inconclusive, EWS-Fli inh 32, TWEAK Fn14 block 21, LGR2 antag 34 and TROY NFkB inh 22.
`COc1ccc(C(=O)NCCNC(=O)c2ccc(OC)cc2)cc1` gave LMP1 NFkB inh 3, EWS-Fli inh 4, TWEAK Fn14 block -19, LGR2 antag -9 and TROY NFkB inh 4.
Screening O=C(NC(=S)Nc1ccc(CN2CCOCC2)cc1)c1ccc(-c2cccc(Cl)c2)o1 returned LMP1 NFkB inh 18, EWS-Fli inh 28, TWEAK Fn14 block 49, LGR2 antag 67* and TROY NFkB inh 58*.
Screening COc1c(Cl)cnn(-c2ccccc2)c1=O returned LMP1 NFkB inh -1, TWEAK Fn14 block 14, LGR2 antag 12 and TROY NFkB inh -11.
Screening CCn1c2ccccc2c2cc(/C=N/n3cn[nH]c3=S)ccc21 returned LMP1 NFkB inh 80*, TWEAK Fn14 block 5 and TROY NFkB inh 32.
Screening CO[C@@H]1CN(C)C(=O)c2cc(NC(=O)c3cc(C)on3)ccc2OC[C@@H](C)N(S(=O)(=O)c2ccccc2)C[C@H]1C returned EWS-Fli inh 0.
CCOc1ccc(Br)cc1S(=O)(=O)Nc1cccc(S(=O)(=O)N(C)c2ccccc2)c1 was read as LMP1 NFkB inh 2, EWS-Fli inh 6, TWEAK Fn14 block 45, LGR2 antag 19 and TROY NFkB inh 77*.
For CO[C@H]1CN(C)C(=O)c2ccc(NC(=O)c3ccc4c(c3)OCO4)cc2OC[C@H](C)N(CC2CC2)C[C@H]1C the results were EWS-Fli inh -6 and LGR2 antag 5.
For Cc1cc(C)n(-c2ccc(C(=O)N3CCc4ccccc43)cc2)n1 the results were LMP1 NFkB inh -12, TWEAK Fn14 block 88* and TROY NFkB inh -25.
CC(C)NC(=O)N(C)C[C@H]1Oc2c(NC(=O)Nc3ccc4c(c3)OCO4)cccc2C(=O)N([C@H](C)CO)C[C@@H]1C was read as LMP1 NFkB inh 83*, EWS-Fli inh -26, TWEAK Fn14 block 4, LGR2 antag -14 and TROY NFkB inh -15.
Screening COC(=O)c1cccc(-c2noc(-c3ccccc3F)n2)c1 returned LMP1 NFkB inh 38, EWS-Fli inh 90*, TWEAK Fn14 block -35, LGR2 antag -36 and TROY NFkB inh -15.
For Oc1ccc(-c2csc(-c3cccnc3)n2)cc1O the results were LMP1 NFkB inh 4, EWS-Fli inh 16, TWEAK Fn14 block 39, LGR2 antag -45 and TROY NFkB inh -29.
O=C1C(c2ccnc3ccccc23)=C(O)c2ccccc21 was read as LMP1 NFkB inh 6, TWEAK Fn14 block 94* and TROY NFkB inh 59*.
`CC(C)(C)OC(=O)NCCCCCNC(=O)c1[nH]cnc1C(=O)N[C@@H](CCCCNC(=O)OC(C)(C)C)C(=O)OC(C)(C)C` gave LMP1 NFkB inh -2, TWEAK Fn14 block 16 and TROY NFkB inh 10.
For O=C(Nc1ncc(Cc2ccc(SC(F)F)cc2)s1)c1ccc(OC(F)F)cc1 the results were LMP1 NFkB inh 33, EWS-Fli inh 53*, TWEAK Fn14 block 14 and TROY NFkB inh 16.
O=C(O)c1cccc(Nc2ccnc(Nc3cccc(C(=O)O)c3)n2)c1 was read as LMP1 NFkB inh 58*, EWS-Fli inh 63*, TWEAK Fn14 block -12, LGR2 antag 90* and TROY NFkB inh -75.
`O=C(C[C@@H]1C[C@H]2c3cc(NC(=O)C4CCC4)ccc3O[C@H]2[C@@H](CO)O1)NCc1ccncc1` gave EWS-Fli inh -6 and LGR2 antag 19.
For O=C(CSc1cn(CCNC(=O)c2ccc3ccccc3c2)c2ccccc12)NCc1ccco1 the results were LMP1 NFkB inh -12, EWS-Fli inh -32, TWEAK Fn14 block 60*, LGR2 antag 16 and TROY NFkB inh 42.
`C[C@H]1CN([C@@H](C)CO)C(=O)Cc2cc(NC(=O)Nc3ccc4c(c3)OCO4)ccc2O[C@@H]1CN(C)Cc1ccc(-c2ccccc2)cc1` gave EWS-Fli inh -1 and LGR2 antag -8.
